Assay results as given in PubChem BioAssay AID576 (NMMLSC, 2007).
The campaign covered roughly 24,000 compounds. About 150 (0.62%) were called active. Shown is part of a subset that was picked to be rich in actives. Values without a mark were called inactive.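 The calls were made as follows: active = fluorescence ratio above 2.44, which is 1 plus 3 SD of all ratios; inconclusive = signal too bright to measure linearly, ratio around 10 or more; inactive = fluorescence ratio below 2.44.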

test: compound autofluorescence on Jurkat cells, primary screen, artefact control for VLA-4 allosteric ligand project, cell-based, flow cytometry (AID 576); conditions: hits give high values, 1 = vehicle-only cell background;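 also: green fluorescence of cells measured with 488 nm excitation and 530 nm emission; tested at 10 µM compound in the well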

Point of comparison: CCCCn1c(CN2CCN(CCO)CC2)nc2ccccc21, fluorescence ratio 1.04. Against it:
- COc1ccccc1N1CCN(Cc2nnnn2CCc2ccccc2)CC1 — lower, 0.99
- COc1ccc(C2CC(c3ccc(Cl)cc3Cl)Nc3nc(N)nn32)cc1OC (stereo not drawn) — higher, 1.06
- C=CCOC(=O)C1=C(C)OC(N)=C(C#N)C1c1ccc(F)cc1 (stereo not drawn) — higher, 1.25
- CC(=O)N1C(=O)C2(Nc3ccccc3N2)c2ccccc21 — the same, 1.04
- CCOC(=O)c1sc(=S)n(-c2cccc(OC)c2)c1N — higher, 1.14
- Cc1ccccc1CSc1nnc(Cn2c(=O)sc3ccccc32)n1C — lower, 0.88
- CCOC(=O)CSc1nnc(CNC(=O)c2ccco2)n1-c1ccc(F)cc1 — lower, 1
- CCOC(=O)c1ccc(CS(=O)c2ccc(Cl)cc2)o1 (stereo not drawn) — higher, 1.08
- CC1=C(C)CC2C(=O)N(c3cccc4ccccc34)C(=O)C2C1 (stereo not drawn) — higher, 1.06
- COC(=O)C(C)Sc1nc2c(c(=O)n(C)c(=O)n2C)n1Cc1cccc(C)c1 (stereo not drawn) — higher, 1.09
- O=C1OC(NC(=O)c2ccccc2)C(N2CCOCC2)=C1Cl (stereo not drawn) — higher, 1.07
- O=C(CN1CCN(c2ccc(F)cc2)CC1)Nc1cccc(C(F)(F)F)c1 — lower, 0.96
- CCc1ccc(NC(=O)CSc2nc3ccccc3c(=O)n2CCN2CCOCC2)cc1 — higher, 1.15
- CCn1cc(C(=O)NC2CCCCCC2)c(=O)c2cc(S(=O)(=O)N3CCCCC3)ccc21 — higher, 1.18
- CCCC(=O)NC(C)C(c1cccs1)N1CCN(c2ccccc2)CC1 (stereo not drawn) — higher, 1.12
- O=C(Nc1cccnc1)c1ccc2c(c1)OCO2 — higher, 1.06
- CCOC(=O)n1c(SCC(=O)N(CC)CC)nc2ccccc21 — lower, 0.99
- CCS(=O)(=O)N1CCCC(C(=O)NCc2ccc(C)cc2)C1 (stereo not drawn) — lower, 0.99
- CCOC(=O)C1CCN(C(=O)Cc2c(C(=O)O)[nH]c3ccccc23)CC1 — higher, 1.09
- COc1ccc(OC)c(C(=O)c2ccc(C(=O)O)cc2)c1 — lower, 0.99
- COc1ccccc1-c1c(C)nn2c(C)c(C(C)=O)cnc12 — lower, 0.98
- Cc1ccc(C)c(N2CCN(C(=O)CCc3nc4ccccc4[nH]3)CC2)c1 — the same, 1.04
- O=C(CN1CCOCC1)Nc1c2c(nc3c1CCC3)CCC2 — lower, 0.96
- Cc1cc(NC(=O)c2cc(-c3cccs3)on2)nn1Cc1ccc(Cl)cc1 — higher, 1.05
- CC(=O)Nc1nonc1-c1nc2ccccc2n1Cc1ccccn1 — higher, 1.24
- CC(Sc1sc(=S)sc1SC(C)C(=O)O)C(=O)O (stereo not drawn) — lower, 0.93
- Cn1c(=O)cc(SCC(=O)N2CCN(C(=O)c3ccco3)CC2)c2ccccc21 — higher, 1.12
- C=CCNC(=O)CSc1nc2sc(C)c(C)c2c(=O)[nH]1 — higher, 1.07
- O=C(O)CC(c1ccccc1)n1cnnn1 (stereo not drawn) — lower, 0.92
- Cn1nnnc1SCc1cc(=O)[nH]c2ccccc12 — higher, 1.06
- CC(C)OCCCNC(=O)C1CC(=O)N(C2CCCCCCC2)C1 (stereo not drawn) — lower, 0.98
- CCOc1ccc(N(CC(=O)NCc2ccc(OC)cc2)S(=O)(=O)c2c(C)noc2C)cc1 — lower, 0.82
- COc1ccc(CCN(Cc2cc3cccc(C)c3[nH]c2=O)C(=O)N2CCCC2)cc1OC — higher, 1.08
- O=C(CN1C(=O)C2C3C=CC(C3)C2C1=O)NCCc1ccccc1Cl (stereo not drawn) — higher, 1.19
- O=C(CCn1c(=O)oc2ccccc21)Nc1ccon1 — lower, 1.03
- Cc1cc(=O)n2nc(N3CCCC(C(=O)N4CCN(C)CC4)C3)sc2n1 (stereo not drawn) — higher, 1.07
- Cc1ccc(-c2cc(C(F)(F)F)n3nc(C(=O)N4CCCC4)cc3n2)cc1 — lower, 1.02
- Cc1nc(C)c2c(c1C(F)(F)F)-c1ccccc1C2(F)F — higher, 1.11
- CCOC(=O)c1cnc(-n2nc(C)cc2C)nc1Nc1cccc(C(C)=O)c1 — higher, 1.06
- COCc1[nH]nc2c1C(C1C=CCCC1)C(C#N)=C(N)O2 (stereo not drawn) — higher, 1.09
- Cc1noc(C)c1S(=O)(=O)NCCc1ccc(S(N)(=O)=O)cc1 — higher, 1.07
- Cn1c(=O)n(C)c2cc(CNc3ccc(N4CCOCC4)c(C(=O)O)c3)ccc21 — lower, 0.99
- O=C(O)C1CCCN(S(=O)(=O)c2cccc3cccnc23)C1 (stereo not drawn) — lower, 0.95
- COc1ccc(-c2nc(CS(=O)CC(=O)NCc3cccnc3)c(C)o2)cc1OC (stereo not drawn) — lower, 0.78
- COc1ccc(C2/C(=C(/O)c3ccccc3)C(=O)C(=O)N2c2ncccn2)cc1OC (stereo not drawn) — lower, 0.98
- Cc1nc(N2CCN(c3ncccn3)CC2)c2oc3ccccc3c2n1 — higher, 1.15
- CCOC(=O)N1CCN(C(=O)c2cn(C)c3ccc(S(=O)(=O)N4CCCC4)cc3c2=O)CC1 — higher, 1.07
- COc1ccccc1NC1=NC2(CCCC2)N=C(N)N1 — the same, 1.04
- COc1ccc(-c2cc3ccc(OCc4nn[nH]n4)cc3oc2=O)cc1 — higher, 1.09
- Fc1ccc2nc(N3CCCCC3)sc2c1 — higher, 1.31
- CNC(=O)c1ccc2nc(NC(C)=O)sc2c1 — lower, 1.01
- CCOC(=O)C1CCCN(C(=O)C2CCN(c3nnc(-n4cccc4)s3)CC2)C1 (stereo not drawn) — higher, 1.06
- CSc1ccc(S(=O)(=O)Nc2cccc(F)c2)cc1 — lower, 0.98
- O=C(c1cnn2ccccc12)N1CCc2ccccc21 — lower, 0.92
- CCOC(=O)N1CCC(NC(=O)CCc2cn(C)c3ccccc23)CC1 — lower, 0.96
- N#CCCn1ncc2ccccc21 — lower, 0.9
- CCC1=C/C(=C\c2ccc3c(c2)OCO3)C(=O)S1 — higher, 1.11
- CC1CCCC(N2CCN(C(=O)c3ccc(F)cc3)CC2)C1 (stereo not drawn) — lower, 0.93
- Cc1c(C(=O)N2CC(C)OC(C)C2)sc2nc(-c3ccccc3)cn12 (stereo not drawn) — higher, 1.33
- CCC(=O)N1CCc2cc(S(=O)(=O)NC(C(=O)N3CCc4ccccc4C3)C(C)C)ccc21 (stereo not drawn) — lower, 0.97
- COc1ccc(CCNS(=O)(=O)c2ccc(C(=O)NCc3ccco3)cc2)cc1OC — lower, 1.03

With Fc1ccc2nc(Nc3nc4c(s3)CCCC4)sc2c1 the fluorescence ratio was 4.43 (active).
